# Bioassay records as filed in PubChem.
# An excerpt weighted towards active compounds, which were near 19% of everything screened.
# TDP1 cell noCPT: qHTS for Inhibitors of human tyrosyl-DNA phosphodiesterase 1 (TDP1): qHTS in cells in absence of CPT; Potency, µM (doses to about 46.2 µM), for inactives: top-dose activity change, negative = growth inhibition, usual class: inhibitors; DT40 Tdp1-/- hTDP1 cells, no CPT, ATP luminescence, 48 h; hit rate 15% among 420,000; further: nearly all actives have a fitted effect of over 55% in size
#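 Luminescent ATP content (CellTiter-Glo) served as the growth readout. Knockout chicken DT40 cells expressing human TDP1 were exposed to compounds without camptothecin for a minimum 48 hr at 37 °C.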
# HT1080 IDH1KD tx: HT-1080 IDH1 knockdown cell toxicity (counter line). HT-1080 IDH1 knockdown viability, ATP luminescence, 48 h. Potency, µM (highest dose often 46.1 µM), for inactives: at the highest dose activity, negative = toxicity, hits mostly cytotoxic. hit rate 2% among 360,000;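 further: 0% = DMSO wells and -100% = cell-free medium wells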
#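 In this qHTS, HT-1080 cells depleted of IDH1 are exposed for 48 h at 37 °C to compound titrations. Toxicity is scored from CellTiter-Glo luminescence, with DMSO as full viability and medium alone as none.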
# DT40 TDP1 CPT: DT40-hTDP1 cell growth loss with CPT; chicken DT40 Tdp1-/-;hTDP1 cells + 20 nM CPT, ATP luminescence, 48 h; Potency, µM (series often up to 46.2 µM), inactives show at the highest dose activity change, negative = growth inhibition, usual class: inhibitors; hit rate 12% among 420,000; further: nearly all actives have a fitted effect of over 55% in size
#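 Chicken DT40 Tdp1-/- cells complemented with human TDP1, 400 cells/well, exposed to compounds plus 20 nM camptothecin for at least 48 h at 37 C; viability read as ATP content by CellTiter-Glo luminescence.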
# HT1080NT lethal: kills 2HG-producing HT-1080-NT fibrosarcoma cells | Potency, µM (doses to about 46.1 µM), for inactives: at the highest dose activity, negative = less viability, usual class: cytotoxic | HT-1080-NT fibrosarcoma viability, CellTiter-Glo ATP luminescence, 48 h | hit rate 1.6% among 360,000 | AID 686970;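 further: NT is the 2HG producing partner of a matched IDH1 knockdown line; 0% = DMSO-treated cells and -100% = media-only wells without cells; nearly all actives have a fitted effect of over 55% in size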
#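 Viability by CellTiter-Glo luminescence after 48 h compound exposure at 37C of HT-1080-NT cells (750/well, RPMI, 5% FBS). % activity scaled between DMSO wells and medium-only wells, then curve-fitted and categorized by curve class.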
# KB-3-1 cytotox: KB-3-1 parental cell cytotoxicity | KB-3-1 viability, CellTiter-Glo ATP luminescence, 72 h | Potency, µM (highest dose often 46.1 µM), usual class: cytotoxic | hit rate 1.4% among 400,000; further: nearly all actives have a fitted effect of over 60% in size
#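 Cells are dispensed, compounds pinned in, plates held at 37 °C for 72 h, then CellTiter-Glo is added and luminescence read after 10 minutes. Cell line: parental KB-3-1 in phenol-red-free DMEM, 10% FBS.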
# KB-V1 MDR tox: kills drug-selected multidrug resistant KB-V1 cells | Potency, µM (highest dose often 46.1 µM), hits mostly cytotoxic | hit rate 3.4% among 400,000 | KB-V1 MDR cells viability, CellTiter-Glo, 72 h; further: nearly all actives have a fitted effect of over 60% in size
#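 In this primary screen, KB-V1 cells overexpressing P-gp are incubated with library compounds (lowest to highest concentration) for 72 h at 37 degrees C before a luminescent ATP viability read.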
# The depositor's hits bear a star; i = inactive; ? = inconclusive; . = no result given; [ ] = dose if it differs, or a comment. The call rests on the fitted dose curve; in most records, active means well fitted curve in the direction sought with a large enough effect; inconclusive means small, poorly fitted or top-dose-only effect, or another doubt; inactive means no such curve, though single readings can be large; an effect the other way counts as inactive or inconclusive. Unless noted, on the % scale 0 is the no-effect control and ±100 the full control effect; potency means the concentration at half of the fitted maximal effect.
SMILES,TDP1 cell noCPT,HT1080 IDH1KD tx,DT40 TDP1 CPT,HT1080NT lethal,KB-3-1 cytotox,KB-V1 MDR tox
COc1ccc(CCN(C)C(=O)C2CCN(Cc3ccc(C)cc3)CC2)cc1OC,-2%,1%,-13%,11%,?,i
CCC(c1nnnn1-c1ccc2c(c1)OCCO2)N1CCN(C/C=C/c2ccccc2)CC1 (stereo not given),13µM*,-23%,?,-21%,i,8.2µM*
O=C(COC(=O)CCc1ccc(S(=O)(=O)N2CCOCC2)cc1)NCc1ccc(Cl)cc1,-13%,11%,-17%,10%,i,i
CCOc1cc(CNc2ccc(S(N)(=O)=O)cc2)ccc1OCC(=O)NC(C)(C)C,?,-13%,-23%,-10%,i,i
CN(C(=O)CSc1nncn1C)C1CCCN(Cc2ccccc2F)C1 (stereo not given),15%,-1%,7%,2%,i,i
O=C1CSC(c2ccncc2)N1Cc1ccco1 (stereo not given),-1%,-4%,-3%,14%,i,i
CCc1cccc2c(C(=O)C(F)(F)F)cn(CC(=O)N3CCOCC3)c12,10%,6%,-5%,12%,i,i
CC(C)(C)C1CCC(OC(=O)C[N+]2(C)CCCC2)CC1 (stereo not given),5.2µM*,-5%,4.1µM*,0%,i,i
CC1=CC(C)(C)Nc2ccc(C)cc21,-9%,-2%,-5%,4%,i,i
N#Cc1ccc(NC(=O)c2cc(S(=O)(=O)N3CCOCC3)ccc2N2CCCC2)cc1,-5%,-2%,-18%,-8%,i,i
CCCCN(C(=O)CSc1nc2ccccc2n1CC)C1CCS(=O)(=O)C1 (stereo not given),-17%,4%,-19%,8%,i,5.8µM*
COc1ccc(C(=O)N2CCC3(CCN(Cc4cc(C(F)(F)F)cc(C(F)(F)F)c4)CC3)CC2)cc1,?,.,23µM*,.,.,.
COc1ccc(-c2[nH]ncc2-c2ccc3c(c2)OCCO3)c(O)c1,7.3µM*,-21%,4.6µM*,-10%,i,i
C/C(=N\Nc1ccc2nncn2n1)c1ccco1,0%,-3%,1%,-3%,i,i
CCc1ccc(Cn2c(CNS(=O)(=O)c3ccc(Cl)s3)nc3cccnc32)cc1,16µM*,.,16µM*,.,.,.
Cc1ccc(N2CCN(c3ccc(NCc4nc5ccccc5n4C)cc3)CC2)cc1,16µM*,-5%,?,0%,i,4.6µM*
COc1ccc(OC)c(NS(=O)(=O)c2ccc3[nH]c4c(c3c2)CCCCC4)c1,.,.,.,.,?,16µM*
OC(CNCc1ccccc1F)COc1cccc2ccccc12 (stereo not given),?,15µM*,?,?,i,i
CCCCCCn1cc(C(=O)O)c(=O)c2cc(F)c(N3CCN(C)CC3)cc21,18µM*,10%,16µM*,15%,i,i
COC(=O)c1c(NC(NC(=O)CC(C)C)C(Cl)(Cl)Cl)sc2c1CCC2 (stereo not given),?,-14%,?,1%,i,18µM*
CC1CCc2sc3ncnc(N4CCOCC4)c3c2C1 (stereo not given),?,-20%,?,-23%,i,i
COc1cccc(CNC(=O)Cn2nc(C)c([N+](=O)[O-])c2C)c1,-19%,-3%,-19%,2%,i,i
CC(C)OCCCn1c(=O)c2ccccc2n2c(-c3cc(Cl)ccc3O)nnc12,18µM*,.,?,.,i,i
CCOC(=O)c1c(Oc2ccc(C(=O)OC)cc2)nnc(-c2ccccc2)c1-c1ccccc1,23µM*,.,16µM*,.,i,i
Cc1ccc(F)cc1CNC(=O)C1CCC(=O)N(C2CC2)C1 (stereo not given),-4%,-7%,-10%,-3%,.,.
SMILES,TDP1 cell noCPT,HT1080 IDH1KD tx,DT40 TDP1 CPT,HT1080NT lethal,KB-3-1 cytotox,KB-V1 MDR tox
N#C/C(=C\c1cc([N+](=O)[O-])c(N2CCOCC2)cc1N1CCOCC1)c1nc2ccccc2[nH]1,23µM*,-21%,?,-26%,i,?
Cc1noc(C)c1CC(=O)N1CCOc2c(cc(-c3nc4ccccc4s3)cc2OC2CCOC2)C1 (stereo not given),-9%,.,12%[9.04 µM],.,.,.
O=C(Cc1ccc(S(=O)(=O)N2CCOCC2)s1)Oc1ccc(F)cc1,-36%,0%,-29%,-2%,i,?
CCCn1nnc(NC(=O)c2cc(Br)cc(Br)c2OC)n1,-23%,8%,-25%,8%,i,16µM*
N/C(=N\OC(=O)c1cc(-c2ccccc2)nc2ccccc12)c1ccccn1,12µM*,5%,13µM*,9%,i,i
Cc1coc2c1c(C)cc1oc(=O)c(CC(=O)N[C@@H](C)C(=O)O)c(C)c12,10%,-4%,2%,0%,?,i
O=C(CN1CCN(Cc2ccc(Cl)cc2)C1=O)NCCCN1CCOCC1,-2%,-4%,-6%,17%,i,i
COc1ccc(C)cc1NC(=O)Nc1cccc(-c2noc(C)n2)c1,?,.,?,.,i,?
COC(=O)N1CCC2(CC1)CN(c1ccccn1)C2,-7%,.,7%,.,.,.
CC(C)C[C@H](NC(=O)c1nc[nH]c1C(=O)NCc1ccc(CNC(=O)OC(C)(C)C)cc1)C(=O)OC(C)(C)C,16µM*,?,26µM*,-11%,i,?
O=C(OCc1ccccc1)N1CCC2CC1c1cc(Cl)ccc12 (stereo not given),?,-4%,?,-5%,i,i
CC(=O)c1ccccc1OCCCOc1cccc2cccnc12,23µM*,-9%,23µM*,-11%,i,i
O=C(C1COc2ccccc2O1)N1CCN(c2ccc([N+](=O)[O-])cc2)CC1 (stereo not given),21µM*,-13%,?,-1%,?,i
O=C(CSc1cn[nH]n1)Nc1ccccc1F,-3%,-6%,-5%,-11%,i,?
NC(=O)COC(=O)CNC(=O)c1sc2ccccc2c1Cl,-13%,28%,-7%,12%,i,?
Fc1ccc(Nc2nc(Nc3ccc(F)cc3)nc(N3CCOCC3)n2)cc1,?,.,?,.,i,i
Cc1ccc(CNS(=O)(=O)c2ccc3c(c2)CCN3C(=O)C2CCC2)cc1,?,-2%,?,-22%,i,i
